Bioassay records: PubChem BioAssay, Buhrlage Lab, Dana-Farber Cancer Institute and Novartis Institutes for BioMedical Research (Cambridge, Mass)
A selection: hits, their analogues and other compounds. The true share with any hit is near 9.6%.
USP30 block – inhibitors of human USP30 deubiquitinase; actives 5.3% (n = 47,000); Ubiquitin carboxyl-terminal hydrolase 30 (Homo sapiens), Q70CQ3; purified USP30, Ub-rhodamine cleavage fluorescence; inhibition, % at 25 µM
Target sequence (Q70CQ3 whole entry, looked up): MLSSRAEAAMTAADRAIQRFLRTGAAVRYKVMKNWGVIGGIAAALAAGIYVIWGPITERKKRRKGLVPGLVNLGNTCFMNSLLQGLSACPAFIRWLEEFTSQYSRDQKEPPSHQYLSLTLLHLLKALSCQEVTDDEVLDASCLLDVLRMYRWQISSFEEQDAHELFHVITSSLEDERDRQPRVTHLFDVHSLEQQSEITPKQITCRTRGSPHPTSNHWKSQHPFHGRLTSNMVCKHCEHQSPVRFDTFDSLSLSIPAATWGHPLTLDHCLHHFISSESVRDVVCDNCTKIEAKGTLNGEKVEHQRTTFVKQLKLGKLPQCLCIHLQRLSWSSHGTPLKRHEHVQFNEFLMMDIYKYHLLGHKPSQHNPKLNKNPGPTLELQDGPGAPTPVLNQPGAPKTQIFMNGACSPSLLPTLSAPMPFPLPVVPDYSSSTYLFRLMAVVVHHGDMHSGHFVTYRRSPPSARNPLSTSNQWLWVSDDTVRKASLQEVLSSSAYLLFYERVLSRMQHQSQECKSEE
USP17 block – inhibitors of human USP17 deubiquitinase | Ubiquitin carboxyl-terminal hydrolase 17-like protein 5 (Homo sapiens), A8MUK1 | purified USP17, Ub-rhodamine cleavage fluorescence, 3 h | inhibition, % at 50 µM | actives 6.5% (n = 47,000) | AID 1645855, 2021
* marks the source's active call; other numbers are inactive results; / = no result shown. No stated cut-off is given here; in the data, active means inhibition above about 30%; inactive means the rest.

SMILES	USP30 block	USP17 block
Cc1c(-c2noc(-c3cccnc3)n2)nnn1-c1ccccc1	-4	0
O=C(c1ccc(Cl)cc1)N(c1ccccn1)C1CCCCC1	81*	87*
COC(=O)CNC(=O)c1cnc(Nc2ccccc2OC)c2ccccc12	-15	31*
Cc1ccc(-c2n[nH]c3c2CN(S(=O)(=O)c2cnc[nH]2)CC3)cc1	27	10
CCc1ccc2oc(-c3ccccc3)cc(=Nc3ccc(C(C)=O)cc3)c2c1	25	24
NC(=O)CCNC(=O)c1cnc2n1CC(c1cccc(C(F)(F)F)c1)CC2 (stereo not drawn)	23	0
O=C(c1cscn1)N1CCCC(c2ccnc(Nc3ccccn3)c2)C1 (stereo not drawn)	-7	-29
Cc1cc(C)n(-c2ccc(C(=O)NCc3cn4cc(C(F)(F)F)cc(Cl)c4n3)cc2)n1	0	37*
O=C(Nc1ccc(-n2cnc(C(=O)N3CCc4ccccc4C3)c2)nc1)C1CC1	-19	-11
COc1ccccc1/C=C(\C(=O)N1CCN(c2ccccc2)CC1)c1ccccc1	35*	7
O=C(c1cccc([N+](=O)[O-])c1)N(c1ccccn1)c1ccccn1	-185	-13
COc1ccccc1N1CCN(c2ccc3c(cc2=O)[C@@H](NC(C)=O)CCc2cc(OC)c(OC)c(OC)c2-3)CC1	-63	-24
Cc1sc2nc(C(C)C)n(C3CCN(C(=O)C4CCCO4)CC3)c(=O)c2c1C (stereo not drawn)	0	-5
CCOc1ccc2[nH]c3c(=O)n(CCC4=CCCCC4)cnc3c2c1	17	/
COc1ccc(OC)c(-c2nc(-c3ccc(Br)cc3)c(-c3ccc(Br)cc3)[nH]2)c1	15	3
CCc1ccc(NC(=O)CSC2=NC3(CCCC3)Nc3ccccc32)cc1	-52	4
Cc1cccc(-n2c(=O)[nH]c3c(C(N)=O)nc(C4CCCCC4)nc32)c1	49*	28
Cc1ccc(-n2nc(C)c3c2NC(=O)CC3C(=O)c2ccc(O)cc2)cc1C (stereo not drawn)	0	10
CNc1nc(C2CCCNC2)nc2c1CCN(S(=O)(=O)C1CCCCC1)C2 (stereo not drawn)	-31	-10
COc1cc(C(=O)NCc2ccc(-c3nc4cnccc4o3)cc2)cc(OC)c1OC	2	11
COc1ccc(-c2nc(-c3nnn(Cc4ccc(F)cc4)c3C)no2)c(OC)c1	66*	34*
Cc1cccc(N2C(=O)c3cccnc3C2CC(=O)NCc2ccccc2)c1 (stereo not drawn)	7	-3
O=C(Nc1cccc(Cl)c1)c1ccc2c(c1)nnn2CCN1CCOCC1	4	4
Cc1cccc(OCC(=O)Nc2ccc(Oc3ccc(Cl)cc3)cc2)c1C	25	26
CNc1nc2c(c(=O)n1C)CN(C(=O)Nc1ccc3ccccc3c1)CC2	-5	0
SMILES	USP30 block	USP17 block
O=C(NCCCN1CCN(c2ccc(F)cc2)CC1)c1ccc2c(=O)n(CCc3ccccc3)c(=O)[nH]c2c1	42*	31*
O=C(COC(=O)c1ccc(Cl)s1)c1ccc2[nH]c(=O)[nH]c2c1	-26	42*
CC1CCCCN1C(=O)CSc1nnc(Cc2ccccc2)n1Cc1ccccc1 (stereo not drawn)	16	0
O=C(c1cnn2cccnc12)N1CCn2c(nnc2C2CC2)C1	27	18
COc1ccc(C(=O)Nc2cnc(-c3ccccc3)nc2)cc1	-17	38*
O=C(COC(=O)C1CCCN1C(=O)C12CC3CC(CC(C3)C1)C2)c1ccc(Cl)cc1 (stereo not drawn)	51*	8
O=C(O)[C@@H]1CCCN1C(=O)[C@H](Cc1ccccc1)n1c(=O)[nH]c2ccccc2c1=O	18	8
CC1=C(C(=O)Nc2ccccc2C)C(c2ccc(OCc3ccccc3F)cc2)n2ncnc2N1 (stereo not drawn)	19	62*
Cc1cc(N2CCN(c3ccc([N+](=O)[O-])cc3)CC2)nc2cc3c(cc12)CCC3	21	30*
NC1=NC2(CCSCC2)n2c(nc3cc4c(cc32)OCCCO4)N1	-39	-20
Cn1nc(-c2ccccc2)c2cc(C(=O)N3CCOCC3)sc21	12	0
O=C(Nc1ccncc1)c1ncoc1-c1cccc(Cl)c1	66*	7
O=C(NCCc1nc(-c2ccncc2)n[nH]1)c1cccc2cccnc12	/	-15
CC1(C(=O)NC2CCCCCC2)Cc2ccccc2C(=O)N1CCN1CCCCCC1 (stereo not drawn)	-137	0
